# High-throughput results from PubChem BioAssay.
# AI-2 QS modul: Vibrio harveyi AI-2 quorum sensing modulators, primary screen, JMH597 strain, luminescence/OD600 ratio. activity change, % at 7.5 µM. Vibrio harveyi JMH597 AI-2 luminescence/OD600 ratio, 9 h; stronger effect = lower value; strain lacks LuxN and CqsS sensors; 0 = neutral-control median. 300,000 tested, 0.4% active; in the data active = activity change below about -75%, passing the limit was not always enough;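 also: luminescence divided by OD600 gain over 9 h not by final OD600 alone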
# Cardio protect: cardioprotection against H2O2-induced cell death, primary screen, uHTS, H9c2 cells, ATPLite luminescence | H9c2 cardiomyocytes, H2O2 injury protection, 2 h | protection from H2O2 cell death, % at 20 µM | 360,000 tested, 0.63% active | AID 588492, 2011;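 active = compounds giving at least 50% protection of heart cells from peroxide-induced death in the single-dose screen, raw or plate-pattern-corrected value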;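 also: 0% = DMSO wells with peroxide and 100% = DMSO wells without peroxide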
# NR3A LBD binder: binders of NR3A ligand-binding domain, primary screen, biophysical, differential scanning fluorimetry, uHTS. 340,000 tested, 2.5% active. Tm shift relative to glycine control, % at 25 µM. NR3A LBD differential scanning fluorimetry, Tm shift; 0% = protein alone, 100% = glycine-bound protein. Glutamate receptor ionotropic, NMDA 3A (GRIN3A) ligand-binding domain;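 active = melting temperature shift of at least 10% of the positive control shift, at one fixed dose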
# AHR activator: AHR activators, primary screen, cell-based, luminescence, luciferase reporter, human. AHR-responsive luciferase reporter cells. activation, % at 5 µM. AID 2796, 2010. 320,000 tested, 2.5% active. Aryl hydrocarbon receptor (Homo sapiens), P35869; in the data active = activation above about 47%;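 also: 0% = vehicle wells and 100% = reference agonist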
# NTR1 ag: agonists of human NTR1, primary screen, imaging, U2OS cells, beta-arrestin-GFP, high content | Neurotensin receptor type 1 (Homo sapiens), P30989 | NTR1-U2OS beta-arrestin-GFP spot imaging, agonist mode | activation, % at 20 µM | 330,000 tested, 0.17% active;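 active = activation at or above 40% of the spot to cytoplasm intensity ratio, with at least 20 cells analyzed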;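 also: 0% = DMSO without peptide and 100% = 100 nM NTR1 peptide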
# Target sequence (P30989 whole entry, looked up): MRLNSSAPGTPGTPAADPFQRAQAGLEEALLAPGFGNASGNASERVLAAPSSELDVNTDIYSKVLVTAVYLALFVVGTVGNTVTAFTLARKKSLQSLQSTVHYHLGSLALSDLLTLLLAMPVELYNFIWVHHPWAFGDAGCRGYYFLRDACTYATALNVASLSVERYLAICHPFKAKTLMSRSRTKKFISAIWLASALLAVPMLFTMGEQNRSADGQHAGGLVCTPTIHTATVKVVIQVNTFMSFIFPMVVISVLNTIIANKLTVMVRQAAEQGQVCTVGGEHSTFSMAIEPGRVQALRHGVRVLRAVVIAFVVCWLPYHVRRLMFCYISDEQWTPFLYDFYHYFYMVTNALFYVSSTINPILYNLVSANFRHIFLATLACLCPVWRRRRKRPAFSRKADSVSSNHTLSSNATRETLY
# SUMO Mot1 rescue: yeast Mot1-301 growth rescue at high temperature, primary screen, SUMOylation pathway inhibitor project, S. cerevisiae, ATP luminescence, 38.5C; 320,000 tested, 1% active; growth rescue, % at 18.8 µM; S. cerevisiae Mot1-301 growth rescue; percent above DMSO median, 100 means doubled;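 active = every valid replicate shows activation above 250% relative to neutral control wells; inactive = the rest, any valid replicate at or below 250%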;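 also: OY570 slx delta 5 strain wells were the positive control but not used for scaling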
# Active calls of the source: *; nt = no result given. Rows were chosen to be rich in hits. Some 6.2% of all compounds tested hit in one or more screens of this group.
SMILES,AI-2 QS modul,Cardio protect,NR3A LBD binder,AHR activator,NTR1 ag,SUMO Mot1 rescue
O=C(CNc1ccccc1)N/N=C/c1ccc2c(c1)OCCO2,-1,-3,16*,9,0,-11
Cc1cccc(CN2CCN(C3CN(Cc4ccc([N+](=O)[O-])cc4)S(=O)(=O)C3)CC2)c1 (stereo not drawn),nt,-6,nt,nt,nt,nt
CC(C)CC1NC(=O)N(CC(=O)Nc2ccc(-c3ccccc3)cc2)C1=O (stereo not drawn),nt,-11,13*,1,2,-14
CSC1=NC(C(Cl)(Cl)Cl)N=C(c2ccc(C)cc2)N1 (stereo not drawn),27,-8,-2,67*,3,-3
CCOC(=O)c1ccc2nc(NC(=O)c3cccs3)sc2c1,2,-27,42*,4,7,91
NNC(=O)c1cc(-c2ccco2)[nH]n1,27,-6,1,15,0,10
Cc1cccc(NC(=O)c2cc(-c3ccc(C)c(C)c3O)n[nH]2)c1,37,-8,35*,nt,6,-17
CN1CCC(N(C)C(=O)c2ccc(Cl)c(S(=O)(=O)N(C)c3ccc(Cl)cc3)c2)CC1,nt,5,0,0,1,-19
CC(C)OC(=O)CSc1nc(-c2ccc(F)cc2)nc2ccc(F)cc12,5,-9,-3,8,4,421
Cc1cc(NC(=O)CSc2ccc3nnc(-c4cccs4)n3n2)no1,9,15,0,49*,-1,11
O=C(CNC(=O)c1ccccc1)OC(C(=O)Nc1cc(C(F)(F)F)ccc1Cl)c1ccccc1 (stereo not drawn),23,-4,-1,-1,6,356
CCn1nc(NC(=O)c2cccnc2)c2cc3cccc(C)c3nc21,40,-34,0,68*,-1,80
O=C(OC(C(=O)Nc1cccc(C(F)(F)F)c1)c1ccccc1)C1CCCCC1 (stereo not drawn),nt,-8,14*,0,nt,1
O=C(NCc1ccc(Cl)cc1)C1CCN(S(=O)(=O)c2cccnc2)CC1,-79*,-2,0,2,1,-3
CN(C)c1nc(N/N=C\c2ccc(Cl)c([N+](=O)[O-])c2)nc(Nc2ccc(F)cc2)n1,-23,32,30*,9,10,38
O=C(COc1ccc(NC(=O)c2cccs2)cc1)c1ccc(F)cc1,9,-2,27*,3,2,19
O=C(N/N=C/c1cn(Cc2ccccc2)c2ccccc12)c1ccncc1,7,-3,-5,24,4,2
N#Cc1nc(-c2cccs2)oc1NCCc1ccccc1,2,-19,4,-13,5,-15
CCc1ccc(NC(=O)c2cnc(SC)nc2C)cc1,16,2,1,nt,0,-14
CCOC(=O)c1ccc(NCCc2ccc(OC)c(OC)c2)c(N)c1,-6,-6,4,-1,2,-5
O=C1C(NS(=O)(=O)c2ccccc2)=C(N2CCN(c3ccc(F)cc3)CC2)C(=O)c2ccccc21,36,-10,-7,66*,16,-7
NC(=O)c1ccsc1NC(=O)c1ccc([N+](=O)[O-])o1,nt,78*,-4,6,5,-13
Cc1ccn2cc(-c3cccc(S(=O)(=O)N4CCCC4)c3)nc2c1,14,-7,0,17,3,-13
CCCNC(=O)C(=O)N/N=C/c1ccc(OCc2ccccc2)cc1,28,19,0,-3,0,nt
CCOC(=O)Nc1ccc2c(COC(=O)CN(C)S(=O)(=O)c3ccc(C)cc3)cc(=O)oc2c1,7,-9,2,-5,0,-2
SMILES,AI-2 QS modul,Cardio protect,NR3A LBD binder,AHR activator,NTR1 ag,SUMO Mot1 rescue
O=C(Nc1cccc(-c2nc3ccccc3s2)c1)c1cc(-n2cnnc2)ccc1Cl,3,76*,-6,-2,9,19
Cc1ccc(N2CCN(C(=O)CCc3nc4ccccc4[nH]3)CC2)c(C)c1,19,-15,-3,0,1,258
CCc1ccc(-c2cc(C(=O)N/N=C/c3c[nH]c4ccccc34)[nH]n2)cc1,-2,-8,24*,55*,19,2
COc1ccc(S(=O)(=O)Nc2c(C)n(C)n(-c3ccccc3)c2=O)cc1C(=O)O,33,2,1,nt,0,274*
CC(C)(C)OC(=O)C[C@@H]1C/C=C\C[C@@H](CC(=O)N(CCO)Cc2ccccc2)C(=O)NC[C@H](c2ccccc2)OC1=O,nt,92*,4,-1,4,-2
COc1cccc(/C=C2/SC(=S)N(CC(=O)NNC(=O)c3ccccc3O)C2=O)c1,10,17,15*,9,2,1
COc1ccccc1NS(=O)(=O)c1cc(NC(C)=O)ccc1N1CCCCC1,16,-1,-11,0,4,133
C=CCN(C(=O)c1csnn1)C(C(=O)NC1CCCC1)c1ccccc1F (stereo not drawn),6,2,0,-2,-1,29
C/C(=N\NC(=O)CNc1cccc(C(F)(F)F)c1)c1cccc(Br)c1,25,-12,8,75*,10,0
CCOc1ncccc1C(=O)OCCCC(=O)c1ccc(Br)cc1,nt,-7,1,0,-2,13
CC(C)C1Nc2ccc(C(=O)N3CCN(c4ccccn4)CC3)cc2NC1=O (stereo not drawn),24,51*,-1,4,0,237
CCOC(=O)c1ccccc1NC(=O)COC(=O)C1=COCCO1,22,9,2,0,1,286*
CCNC(=O)C1(C)CCCN(Cc2cccc(Oc3ccccc3)c2)C1 (stereo not drawn),nt,-13,nt,nt,nt,nt
CCCNC(=O)c1cc(C2CCCCN2C(=O)CCCc2ccccc2)on1 (stereo not drawn),nt,-3,nt,nt,nt,nt
O=C(CCN1C(=O)S/C(=C\c2ccccc2)C1=O)NC1CCS(=O)(=O)C1 (stereo not drawn),5,-4,0,2,0,0
CN(C)c1ccc(C(CNC(=O)c2ccccc2Br)c2c[nH]c3ccccc23)cc1 (stereo not drawn),3,-4,-3,15,0,-3
COc1cccc(-c2nnc(-c3ccc4ccccc4c3)o2)c1,nt,-12,-7,nt,nt,nt
COc1ccc(-c2nnc(SCC(=O)NC(=O)Cc3ccccc3)n2C)cc1,nt,1,-3,-1,0,3
CCOC(=O)c1cc2c(c(-c3ccccc3)n1)[C@@H](CCO)N(S(=O)(=O)C(C)(C)C)C2,nt,3,-1,nt,nt,nt
CN1CCSc2ccc(C(=O)NCc3cccc(F)c3)cc21,16,-9,5,67*,-3,-17
O=C1NN(c2cccc(Br)c2)C(=O)/C1=C/c1ccc(-c2cc([N+](=O)[O-])ccc2O)o1,34,-2,13*,1,10,11
CCOc1ccccc1NC(=O)COC(=O)COc1c(Cl)cc(Cl)c2ccc(C)nc12,15,6,1,0,4,-8
COc1cc(/C=N/Nc2nc3ccccc3[nH]2)ccc1O,17,3,15*,55*,0,-6
